# EP2 modulator: EP2 receptor modulators, cAMP readout, primary screen, cell-based, HTRF cAMP, PGE2 stimulation; Prostaglandin E2 receptor EP2 subtype (Homo sapiens), P43116; EP2-expressing cells, cAMP HTRF FRET, PGE2 co-stimulation; induction, % at 25 µM; 260,000 tested, 0.83% active; AID 940, 2007;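 active = compounds whose cAMP rise, as percent of the full-agonist control response, exceeds 60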;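 also: rat C6 glioma line stably carrying human EP2 under a CMV promoter; the protocol text gives 20 µM as final concentration; 100% = response of wells given 1 µM PGE2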
# Target sequence (P43116 whole entry, looked up): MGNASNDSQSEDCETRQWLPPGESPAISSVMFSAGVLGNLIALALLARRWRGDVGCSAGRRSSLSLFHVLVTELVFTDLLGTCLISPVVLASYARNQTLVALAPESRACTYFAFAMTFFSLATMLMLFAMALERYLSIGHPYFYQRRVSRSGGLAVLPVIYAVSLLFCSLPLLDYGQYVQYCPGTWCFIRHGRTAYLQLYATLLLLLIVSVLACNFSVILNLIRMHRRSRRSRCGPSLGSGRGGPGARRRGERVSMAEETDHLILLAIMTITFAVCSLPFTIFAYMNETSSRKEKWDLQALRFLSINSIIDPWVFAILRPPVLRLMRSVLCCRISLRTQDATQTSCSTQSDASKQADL
# PGE2 EP2 inh: human EP2 receptor antagonists, primary screen, TR-FRET cAMP, C6 glioma cells; AID 1422, 2008; Prostaglandin E2 receptor EP2 subtype (Homo sapiens), P43116; 260,000 tested, 0.52% active; C6 glioma cells expressing human EP2; cells stimulated with saturating PGE2; inhibition, % at 25 µM;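 active = percent inhibition above 40 after rounding to a whole number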;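 also: rat C6 glioma host cells with rolipram phosphodiesterase inhibitor present; the protocol text gives 20 µM as final concentration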
# KCC2 mod: KCC2 cotransporter modulators, thallium flux, primary screen, cell-based, HEK293 KCC2, FluoZin-2 fluorescence, MLSMR; Solute carrier family 12 member 5 (Homo sapiens), Q9H2X9; KCC2 cells, thallium flux FluoZin-2 fluorescence; B-score of Tl+ flux slope (higher = more flux/activation; lower = inhibition) at 10 µM; 190,000 tested, 2.2% active;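 active = thallium flux slope and its plate-corrected score both differing from the plate sample mean at a set confidence after two filtering rounds, in either direction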;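 also: slope of fluorescence scaled to starting intensity during 10 to 20 s after thallium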
# S1P3 antagonist: S1P3 receptor antagonists, primary screen, cell-based; AID 485, 2006; Sphingosine 1-phosphate receptor 3 (Homo sapiens), Q99500; 170,000 tested, 0.27% active; CHO S1P3 NFAT-BLA reporter, FRET fluorescence, antagonist mode; inhibition, % at 4.98 µM;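 active = inhibition above the plate cutoff, the mean inhibition of test wells on that plate plus 3 SD, cut at about 28% in these data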;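 also: cells challenged with S1P at its EC80 of 0.8 µM; blue over green emission ratio from cleaved BLA substrate after 4 h stimulation; 0% = S1P-stimulated wells and 100% = unstimulated DMSO-only wells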
# EP2 confirm: cAMP induction in EP2, EP4, beta2-AR and parental cells, confirmation, counter-screen for EP2 modulator project, cell-based, five parallel assays, C6 glioma, HEK293; calls only at 20 µM (by protocol); 1,300 tested, 47% active; shares compounds with EP2 modulator; cAMP HTRF induction; plus low (about EC15) PGE2 agonist; AID 1080, 2008;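 active = cAMP induction above 50% in the main assay while under 30% in all four parallel counter assays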;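 also: rat C6 glioma cells stably expressing human EP2 receptor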
# An asterisk follows results filed as active; i = inactive; nt = no result given; + = active, no number. Only some compounds are listed: those with a hit (about 3.1% of all), similar ones and a draw of the others.
SMILES,EP2 modulator,PGE2 EP2 inh,KCC2 mod,S1P3 antagonist,EP2 confirm
Cn1cc(-c2nnc(-c3cccc(F)c3)o2)c2ccccc21,9,11,nt,nt,nt
CC(C)(C)N(Cc1ccccc1)C(=O)c1ccc(Br)o1,63*,5,-0.93,-3,i
Cc1ccccc1NC(=S)NC(=O)/C=C/c1cccs1,-18,17,nt,nt,nt
CCCOC(=O)c1ccc(Oc2cn[nH]c2-c2ccc(O)cc2O)cc1,-32,6,-1,-1,nt
O=S(=O)(c1cccc(C(F)(F)F)c1)N1c2ccccc2-n2cccc2[C@H]1c1cccnc1,52,37,nt,nt,+
CC(=O)N1N=C2/C(=C/c3ccccc3)CCCC2C1c1ccccc1 (configuration not stated),70*,8,-1.6,-18,i
CCc1ccc(S(=O)(=O)c2nnn3c2nc(NCCNC(C)=O)c2ccccc23)cc1,-71,4,-1.5,-13,nt
CCn1c(SC(C)C(=O)Nc2c(C)cccc2C)nnc1-c1cccnc1 (configuration not stated),-1,3,nt,nt,nt
O=C(CNCc1ccccc1Cl)Nc1ccccc1N1CCCCC1,75*,2,nt,5,+
CC(C)CCn1c(Oc2ccc(Cl)cc2)nc2c1c(=O)n(C)c(=O)n2C,73*,-1,nt,nt,+
COc1ccccc1C(=O)NCc1ccncc1,31,4,0.96,17,nt
Cn1c(-c2ccc(Br)o2)nc2ccccc21,3,14,-1.9,0,nt
COc1ccc(CN2CC(C(=O)NCCC(C)C)CC2=O)cc1 (configuration not stated),19,6,0.51,-8,nt
Cc1ccc(C)c2c1cc(C)c1nnc(SCC(=O)Nc3ccc(F)cc3)n12,0,12,nt,nt,nt
O=C(CN1CCCCCC1)Nc1ccccc1Oc1ccccc1,70*,9,-0.043,-7,+
Nc1n[nH]c2c1C1(CCCCC1)Cc1ccccc1-2,74*,4,-1.3,-14,+
O=C(Cc1ccccc1)Nc1ccccc1N1CCN(c2ccccc2)CC1,72*,5,-0.54,15,+
COc1ccccc1OCC(=O)Nc1ccc(-c2nnc(-c3ccco3)o2)cc1,5,5,nt,-6,nt
CCCCCc1ccc(-c2ccc(=O)[nH]n2)cc1,89*,nt,nt,nt,i
CCOc1ccccc1NC(=O)c1c(Br)cnn1C,69*,3,0.21,-5,i
CC1=CC(C)(C)N(C(=O)c2ccccc2)c2ccccc21,72*,4,nt,18,i
O=[N+]([O-])c1ccc(Cl)c2c1C1C=CCC1C(c1ccccn1)N2 (configuration not stated),75*,11,nt,-4,+
Cc1ccnc(NS(=O)(=O)c2cccs2)c1,83*,8,-0.19,-37,i
CCOc1ccc(/C=C/c2[nH]c(=O)[nH]c(=O)c2[N+](=O)[O-])cc1OC,-32,6,nt,nt,nt
CCOc1ccc(Cc2n[nH]c(=S)n2Cc2ccccc2)cc1,66*,3,-2.4,-5,i
SMILES,EP2 modulator,PGE2 EP2 inh,KCC2 mod,S1P3 antagonist,EP2 confirm
CCN=C1S/C(=C\c2ccc(O)c(OCC)c2)C(=O)N1CC,81*,8,-1.6,7,i
O=C(NCc1ccccc1)c1ccc(-c2ccccc2C(F)(F)F)o1,13,8,-1.6,-21,nt
OC1(c2ccc(Br)cc2)CN(c2ccccc2)C2=[N+]1CCS2 (configuration not stated),75*,14,-0.34,-5,+
O=C(COc1ncnc2ccccc12)N1CCC(C2CCCCC2)C1 (configuration not stated),-53,5,nt,nt,nt
Cc1cc(-c2n[nH]c(=S)n2Cc2ccccc2)cs1,32,1,2.9,5,nt
CC(=O)c1ccc(-n2c(C)ccc2-c2ccccc2)cc1,90*,4,0.52,nt,+
Cc1cccnc1N(C(=O)Nc1cccc(Cl)c1)C1=NCC(C)(C)S1,70*,3,-0.58,-1,+
CC(NC(c1ccccc1)c1ccccc1)C(=O)N1CCCc2ccccc21 (configuration not stated),66*,8,-0.67,-8,i
CC(C)Oc1ccc(/C=C(/NC(=O)c2ccccc2)C(=O)NCCC(=O)O)cc1,71*,3,2.3,3,i
CN(C(=O)CN1CCC(NC(=O)Nc2ccc(C(F)(F)F)cc2)CC1)C1CCCCC1,17,11,nt,nt,nt
CC(C)CCn1c(O)c(N=NC(=O)c2ccco2)c2ccccc21,73*,1,0.81,10,i
O=C(C1CCN(S(=O)(=O)c2ccc(-n3cnnn3)cc2)CC1)N1CCC(Cc2ccccc2)CC1,-66,13,nt,nt,nt
COc1ccc(C2=Nn3c(nnc3C3CCCCC3)SC2)cc1OC,77*,5,-2.2,nt,+
O=C(Nc1ccccc1N1CCN(c2ccccc2)CC1)C12CC3CC(CC(C3)C1)C2,68*,9,-0.13,nt,i
O=C(Nc1ccccc1Br)c1ccccc1-c1ccccc1,70*,9,-0.85,5,+
O=C(O)c1cc(C(=O)O)cc(N2C(=O)c3ccccc3C2=O)c1,87*,8,nt,nt,+
CCc1nc2ccccc2n1CC(=O)N[C@H](CC)Cn1nc(-c2cccs2)ccc1=O,1,nt,nt,nt,nt
O=C(/C=C/c1ccc2c(c1)OCO2)N1CCC(Cc2ccccc2)CC1,-145,12,nt,nt,nt
Cc1sc2ncnc(Sc3ccccc3C(=O)O)c2c1C,72*,16,-0.81,-14,i
Cc1cc(C)c(N=C2CCCN2Cc2ccccc2)c(C#N)c1,78*,8,-3.7,nt,+
Cc1nn(C)c(C)c1NC(=O)Cn1nc2c(C)cc3ccccc3n2c1=O,-30,13,nt,nt,nt
CC(C)C(OC(=O)c1ccco1)C(=O)NCCc1ccccc1 (configuration not stated),-10,15,nt,nt,nt
CC(C)N(C(=O)CSc1ncnc2sc3c(c12)CCCC3)C(C)C,-36,5,nt,nt,nt
O=C1NC2=C(C(=O)N(CCN3CCCC3)C2)C(c2ccc(F)c(F)c2)N1 (configuration not stated),-18,11,nt,nt,nt
CC1(C)OC(c2ccccc2)=C/C(=C/C=Nc2ccccc2)O1,66*,14,0.045,nt,i
CCc1nn(CC(=O)N2C(C)CCCC2C)c(=O)c2cc3occc3n12 (configuration not stated),-37,8,nt,nt,nt
Cc1cc(C)c(S(=O)(=O)c2ccccc2)c(OC(=O)c2cc(F)c(F)cc2Cl)n1,73*,28,-0.0032,nt,i
CCCCc1nc(SCCOC)c2c(=O)n(C)c(=O)n(C)c2n1,59,6,-0.99,-13,i
CCc1ccc2[nH]c(=O)c(CN(CC3CCCO3)C(=O)Nc3ccccc3OC)cc2c1 (configuration not stated),-20,5,nt,nt,nt
CC1(C)Oc2ccc(C(=O)N3CCOCC3)cc2N(CC(=O)N2CCOCC2)C1=O,74*,19,0.24,8,i
